Compounds with a hit are over-represented: about 9.4% of the library has one in this group of screens.
HttQ103 aggreg = inhibitors of mutant huntingtin aggregate formation in PC12 cells; PC12 HttQ103-GFP aggregates, Acumen cytometry, 40 h; Potency, µM (titrated, usually from 46.1 µM), for the others: at the top dose activity change, negative = inhibition, most hits filed as inhibitors; 220,000 tested, 1.1% active; AID 1688; also: potency is read from the fitted curve at half-maximal effect; % is scaled to controls: 0 for no effect and ±100 for the full control effect; nearly all actives have a fitted effect of over 60% in size
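Ecdysone-promoter PC12 model expressing HTT exon 1 Q103 fused to GFP, induced by tebufenozide at 100 nM final. Compounds titrated; aggregates sized 1–25 µm scored on a 488 nm laser cytometer.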
HTT ATP protect = protects HTT-Q103 PC12 cells, measured by ATP; PC12 HTT-Q103 induced, cytoprotection, ATP luminescence, 40 h; Potency, µM (series often up to 56.4 µM), inactives show cytoprotection (ATP increase), actives largely listed as activators; 230,000 tested, 0.14% active; AID 1471; also: potency is read from the fitted curve at half-maximal effect; % of control where 0% means no effect; nearly all actives have a fitted effect of over 45% in size
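Compounds added alongside 100 nM tebufenozide, which induces toxic Q103 huntingtin exon 1-GFP in stable PC12 cells; surviving cells quantified by luminescent ATP measurement. Medium: phenol red-free DMEM, 5% equine and 5% calf serum.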
IMPase inh = cell-permeable inhibitors of inositol monophosphatase (IMPase); CHO-M1 cells, IP1 accumulation, HTRF TR-FRET ratio; inhibition (IP1 accumulation), % at 46.1 µM; 120,000 tested, under 10 active; active = well fitted curve in the direction sought with a large enough effect in the signal ratio, not every such curve was filed as active; inconclusive = small, poorly fitted or top-dose-only effect, or a change in a side signal; inactive = no such curve, though single readings can be large or run the other way; the % refers to the signal ratio;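 also: cells stimulated with carbachol in lithium chloride buffer; plate controls were DMSO basal wells for no effect and reference inhibitor wells for full effect; higher means more IMPase inhibition seen as more IP1 and lower FRET ratio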
Target sequence (P97697 whole entry, looked up): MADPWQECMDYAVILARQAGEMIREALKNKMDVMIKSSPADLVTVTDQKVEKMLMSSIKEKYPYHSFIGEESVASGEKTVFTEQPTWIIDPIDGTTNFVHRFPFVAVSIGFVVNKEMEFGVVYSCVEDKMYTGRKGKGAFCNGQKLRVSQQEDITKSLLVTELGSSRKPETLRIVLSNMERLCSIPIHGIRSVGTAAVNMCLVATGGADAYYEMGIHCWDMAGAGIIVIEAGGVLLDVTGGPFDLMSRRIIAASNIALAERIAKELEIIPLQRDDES
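CHO-M1 cells (CHO stably expressing M1 receptor), compound up to 46 uM final, stimulated with carbachol (50 uM as added) in buffer with 50mM LiCl, pH 7.4, 30 min at 37C. Cytosolic IP1 read by TR-FRET; AC50 from Hill fits.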
IMPase Li cell = cell-permeable IMPase inhibitors with lithium potentiation; CHO-M1 cells, IP1 TR-FRET (IP-One), carbachol + lithium; Potency, µM (series often up to 59.4 µM), without a hit: top-dose activity, negative = IMPase inhibition, actives largely listed as inhibitors; 210,000 tested, 0.35% active;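 also: IP1 builds up when IMPase is blocked and the TR-FRET signal falls; potency is read from the fitted curve at half-maximal effect; plate controls were basal vehicle for no effect and high inhibitor control for full effect; nearly all actives have a fitted effect of over 50% in size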
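IP1 accumulation measured by competitive TR-FRET in lysed CHO-M1 cells after 30 min compound exposure at 37C, with a small lithium addition to potentiate weak responses. Hill-equation AC50 from ratio and donor-channel data.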
HPGD block = blocks human HPGD enzyme activity. purified HPGD, NADH fluorescence kinetic, PGE2 substrate. Potency, µM, without a hit: at the highest dose activity change, negative = inhibition, hits mostly inhibitors. 150,000 tested, 4.3% active; active = well fitted inhibition curve with a large enough effect, not every such curve was filed as active; inconclusive = small, poorly fitted or top-dose-only effect, or another doubt; inactive = no such curve, though single readings can be large or run the other way; also: potency is read from the fitted curve at half-maximal effect; % is scaled to controls: 0 for no effect and ±100 for the full control effect
Target sequence (P15428 whole entry, looked up): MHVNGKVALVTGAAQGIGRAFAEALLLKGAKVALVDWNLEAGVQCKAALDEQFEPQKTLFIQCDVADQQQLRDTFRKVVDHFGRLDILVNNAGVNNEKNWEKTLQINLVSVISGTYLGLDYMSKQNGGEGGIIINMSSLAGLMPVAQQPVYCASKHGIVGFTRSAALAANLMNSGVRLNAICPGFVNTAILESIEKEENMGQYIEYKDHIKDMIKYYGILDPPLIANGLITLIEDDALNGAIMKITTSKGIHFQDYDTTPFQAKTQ
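NADH formation kinetics: reaction with 30 uM PGE2 and 1 mM NAD+ (final), 20 nM enzyme, Tris-HCl pH 8 with Tween 20, after 15 min compound preincubation at room temperature. Fluorescence change, last versus first of five reads.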
ALDH1A1 block = ALDH1A1 (human) enzyme inhibition; P00352; Purified ALDH1A1, NADH fluorescence, propionaldehyde substrate; Potency, µM (doses to about 75.3 µM), without a hit: top-dose activity, negative = inhibition, most hits filed as inhibitors; 220,000 tested, 7.3% active; AID 1030; active = well fitted inhibition curve with a large enough effect, not every such curve was filed as active; inconclusive = small, poorly fitted or top-dose-only effect, or another doubt; inactive = no such curve, though single readings can be large or run the other way;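 also: potency is read from the fitted curve at half-maximal effect; plate controls were no enzyme wells and a reference inhibitor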
Numbers without * were called inactive; ? = inconclusive; . = no result shown; ! = not confirmed by another sample; [ ] = remark or other dose. Unless noted, calls follow the shape of the dose curve; as a rule, active = well fitted curve in the direction sought with a large enough effect; inconclusive = small, poorly fitted or top-dose-only effect, or another doubt; inactive = no such curve, though single readings can be large; an effect the other way counts as inactive or inconclusive.

SMILES | HttQ103 aggreg | HTT ATP protect | IMPase inh | IMPase Li cell | HPGD block | ALDH1A1 block
CC1=NN(c2ccccc2)C(=O)/C1=C\c1ccc(Oc2ccc([N+](=O)[O-])cc2[N+](=O)[O-])cc1 | -2% | 4%[10 µM] | -8 | 6% | 8.9µM* | 8.9µM*
Cc1cc(-c2nn3c(-c4ccccc4)nnc3s2)c2ccccc2n1 | 1% | 7%[0.074 µM] | 1 | 7% | 14µM* | 8.9µM*
CCOc1ccc2c(c1)sc1nc(C(=O)OC)cc(=O)n12 | . | -4%[10 µM] | . | . | . | .
O=c1oc2ccc3ccccc3c2cc1-c1nnc(Nc2cccc(C(F)(F)F)c2)s1 | . | . | 3 | . | . | .
COc1cc(/C=N/NS(=O)(=O)c2ccccc2)ccc1OS(=O)(=O)c1ccc(C)cc1 | 2% | 8%[10 µM] | . | 8% | -19% | 7.9µM*
CC1=C(C(=O)OCc2ccc3c(c2)OCO3)C(c2ccccc2OCc2ccccc2)NC(=O)N1 (stereo not drawn) | ? | -47% | 7 | 39%[38.3 µM] | -19% | -3%
COc1ccccc1NC(=O)CN(Cc1ccco1)C(=O)c1ccc(=O)[nH]c1 | -14%[9.22 µM] | 11%[10 µM] | . | . | . | .
COc1ccccc1C(=O)N/C(=C\c1ccc(Br)cc1)C(=O)NCC(=O)O | 3% | 33%[10 µM] | . | -5% | -1% | 5%
Cc1ccccc1NC(=O)CCC(=O)N/N=C/c1cc([N+](=O)[O-])ccc1O | 13µM* | . | . | 3% | -25% | ?
Cc1ccc(CSc2nc3ccccc3cc2C=O)cc1 | ? | -65%[10 µM] | 4 | 25%[38.3 µM] | 5µM* | ?
Cc1ccc(OCCCCn2cnc3ccccc32)c(C)c1 | 3.2µM* | -153% | 10 | 9%[38.3 µM] | -25% | ?
CCn1nc(C)c(NC(=O)CCSc2nc(-c3ccco3)cc(C(F)(F)F)n2)c1C | 5% | 1% | -4 | -9%[38.3 µM] | ? | 28µM*
CCCCOc1ccc(C(=O)NNC(=S)NC(=O)CC)cc1 | ? | 4%[10 µM] | . | 13% | -2% | -2%
Cc1ccc(N2CC(c3nnc(Cc4ccc(Cl)cc4)o3)CC2=O)cc1 (stereo not drawn) | . | . | 4 | . | . | .
CC1(C)OC(=O)C(=CNc2cccc(O)c2)C(=O)O1 | 0% | -4% | 9 | -6%[38.3 µM] | -13% | ?
CCNc1ncc2nc(-c3cccs3)c(=O)n(CCC#N)c2n1 | . | -52% | . | 0% | . | ?
CCOc1ccc(CN(CCc2ccc3c(c2)OCO3)Cc2cc(OC)cc(OC)c2)cc1 | . | . | 7 | . | . | .
Cc1ccc(C)c2[nH]c(=O)c(CN(Cc3nnnn3C3CCCCC3)CC3CCCO3)cc12 (stereo not drawn) | 7% | -8%[10 µM] | 2 | 17%[38.3 µM] | -16% | 1.8µM*
CCOc1ccccc1C(=O)N[C@H](C(=O)Nc1cc(S(=O)(=O)N(C)C)ccc1OC)C(C)C | 4% | -34% | . | 6% | . | 10µM*
CCCC(=O)NC(c1ccc(OC)c(OC)c1)c1cc(Cl)c2cccnc2c1O (stereo not drawn) | . | . | . | -3% | . | 9%
O=C(COC(=O)Cn1cnc2ccccc21)Nc1ccc2c(c1)C(=O)c1ccccc1C2=O | -2% | -26%[10 µM] | . | -13% | -26% | 0.63µM*
OCc1ccncc1.OCc1ccncc1.[Cl][Pt]([Cl])([Cl])[Cl] | . | 1%[10 µM] | . | 7% | ? | 2.8µM*
O=C(CSc1nnnn1C1CCCCC1)N1CCCC1 | 0% | 12% | 7 | . | . | ?
CCOc1ccccc1OCCCC(=O)N(C)CC(=O)Nc1cc(C)ccc1C | 5% | -32% | . | -1% | . | -1%
Cc1cccc2cc(CN(Cc3ccc(F)cc3)Cc3nnnn3C3CCCC3)c(=O)[nH]c12 | 2% | -29% | 0 | 8%[38.3 µM] | 7% | 14µM*
SMILES | HttQ103 aggreg | HTT ATP protect | IMPase inh | IMPase Li cell | HPGD block | ALDH1A1 block
COc1ccccc1-c1cc(N(C)Cc2ccco2)ncn1 | . | -60% | . | 4% | . | ?
O=C(NCCO)c1ccc(Cc2nc3ccccc3[nH]2)cc1 | . | . | . | . | 0% | 8%
CC1(C)CC(=O)c2sc(NC(=O)C3CC3)nc2C1 | -13% | -11% | -10 | -21%[38.3 µM] | -26% | 11µM*
COc1ccc(NC(=O)COc2ccc(S(=O)(=O)NC3CCCCC3)cc2)cc1OC | . | . | 10 | . | . | .
Cc1cc(-c2nc(C)c(C(=O)NN)s2)no1 | -9%[9.22 µM] | -16%[10 µM] | . | . | . | 10µM*
O=C1CCSc2ccc(Cl)cc2N1Cc1cccc(Cl)c1 | 22µM* | -5%[10 µM] | 24 | 12% | -15% | ?
CCc1ccccc1OCc1nc2ccc(S(=O)(=O)N3CCOCC3)cc2[nH]1 | ? | -8% | -3 | 21%[38.3 µM] | -21% | ?
COC(=O)c1ccc(NC(=O)CN(C)S(=O)(=O)c2ccc(OC)c(C)c2)cc1 | 1.3µM* | 4%[10 µM] | 6 | 10%[38.3 µM] | -22% | ?
O=C(N/N=C\c1coc2ccccc2c1=O)c1ccco1 | 3%[9.22 µM] | -1%[10 µM] | . | . | . | 1.6µM*
Cc1ccc(N/C=C(\[N+](=O)[O-])S(=O)(=O)c2ccccc2)cc1 | -6% | -44% | . | 1% | . | ?
COc1cccc(-n2c(N)c(-c3nc4ccccc4[nH]3)sc2=S)c1 | 30% | -86% | . | 2% | . | 28µM*
CCOc1ccc(C(C)=O)cc1N1C(=O)C2C3C=CC(O3)C2C1=O (stereo not drawn) | ? | -87% | 1 | 7%[38.3 µM] | 28µM* | 22µM*
COC(=O)C1=C(C(=O)OC)SC2(S1)C(C(=O)OC)=C(C(=O)OC)SC1=C2c2cc(C)ccc2NC1(C)C | 15% | -2% | 4 | 33%[38.3 µM] | 10µM* | 8.9µM*
O=C(CSc1nnc(-c2ccccc2Cl)o1)N1CCCCC1 | 5% | -4%[10 µM] | -8 | 16%[38.3 µM] | 25µM* | ?
CCCC(O)(CCN1CCOCC1)c1ccc(Cl)cc1 (stereo not drawn) | -10%[9.22 µM] | 25%[10 µM] | . | . | . | .
COCCn1c(=O)c(C)nc2cnc(Oc3cccc(Cl)c3)nc21 | . | -25% | . | -4% | . | ?
O=c1c(O)c(-c2ccc(O)c(O)c2)oc2cc(O)ccc12 | . | -24%[1.9 µM] | -21 | 11µM*! | ? | ?
COc1cc(/C=N/N2C(=O)c3ccccc3C2=O)ccc1O | 4% | . | . | -3% | -14% | ?
CN1c2ccsc2/C(=N/Nc2ccccc2)CS1(=O)=O | -4% | 6%[10 µM] | . | 20% | . | 13µM*
CCOC(=O)C1(C(C)C)Oc2ccccc2C(c2ccc(OC)cc2)=C1C(=O)OC (stereo not drawn) | . | . | . | 16% | ? | -1%
CCn1c(C)nc2cc(C(=O)n3cc(C(=O)c4ccccc4O)cn3)ccc21 | 2% | -32% | -6 | . | . | 4%
